Experiment [1] can be described thus: Caspase-3/7 induction in HepG2 cells by small molecules, qHTS assay (AID 1346978). Also: nearly all actives have a fitted effect of over 15% in size. The essentials:
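Wild-type HepG2 cells, 2,000/well, settled 5 hr at 37 C and 5% CO2, then compound-treated for 17 hr; caspase-3/7 activity read by luminescent Caspase-Glo 3/7 after 30 min at room temperature.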
Background: qHTS replaces the single test concentration by a dilution series.

Experiment [2] can be described thus: Caspase-3/7 induction in CHO-K1 cells by small molecules, qHTS cell viability counter screen (AID 1346979). Also: nearly all actives have a fitted effect of over 35% in size. Also: potency is read from the fitted curve at half-maximal effect. A digest of the protocol: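 CHO-K1 wt, 1,500 cells/well; 5hr pre-incubation 37C/5% CO2; compound pin transfer (DMSO); 16hr exposure; CellTiter-Fluor added, 1hr, fluorescence read.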
Experiment [3] can be described thus: Caspase-3/7 induction in CHO-K1 cells by small molecules, qHTS assay (AID 1346980). Also: nearly all actives have a fitted effect of over 15% in size. Also: potency is read from the fitted curve at half-maximal effect. A digest of the protocol:
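Wild-type CHO-K1 cells exposed to compounds for 17hr at 37 C, 5% CO2. Caspase-3/7 activity then measured by Caspase-Glo 3/7 luminescence after 30min at room temperature.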

The nature of experiment [4]: Caspase-3/7 induction in HepG2 cells by small molecules, qHTS cell viability counter screen (AID 1346981). Also: nearly all actives have a fitted effect of over 30% in size. Also: potency is read from the fitted curve at half-maximal effect. A digest of the protocol:
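Steps: seed 2,000 HepG2 cells per well; incubate 5 hr at 37 C; pin-add compounds in DMSO; incubate 16 hr; add CellTiter-Fluor; after 1 hr at 37 C and 5% CO2, read fluorescence.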

In experiment [5] the target is Nuclear receptor subfamily 1 group I member 2 (Homo sapiens) (UniProt O75469). Kind of experiment: Human pregnane X receptor (PXR) small molecule agonists, qHTS assay (AID 1346982). Also: nearly all actives have a fitted effect of over 35% in size. Also: potency is read from the fitted curve at half-maximal effect. A digest of the protocol:
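Agonist mode qHTS: PXR-Luc HepG2 cells plated 5 hr before DMSO-dissolved compounds were pinned in, cultured 24 hr at 37 C, 5% CO2; ONE-Glo luminescence readout.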

The target of experiment [6] is Acetylcholinesterase (Homo sapiens) (UniProt P22303). Description: Acetylcholinesterase (AChE) small molecule antagonists: enzyme-based qHTS assay (AID 1347397; calls by dose curve; also: nearly all actives have a fitted effect of over 55% in size). As to conditions: Potency: AChE enzyme activity inhibition. A digest of the protocol: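 Recombinant human AChE (50 mU/mL) preincubated with compound 30 min at room temperature; acetylthiocholine plus DTNB then added, and thiocholine formation read colorimetrically after 10 min at room temperature. DMSO served as vehicle control.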

For experiment [7] the target is unchanged. Kind of experiment: Acetylcholinesterase (AChE) small molecule antagonists: fluorescence cell-based qHTS assay (AID 1347398; calls by dose curve; also: nearly all actives have a fitted effect of over 50% in size). As to conditions: Potency: AChE activity. The essentials:
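SH-SY5Y cells (2000/well), attached overnight, incubated with compound 30 min at 37 C. Acetylthiocholine plus Thiolite Green then added for 40 min at room temperature. Thiocholine fluorescence (Ex/Em 490/520 nm) reports cellular AChE activity.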

Experiment [8] shares this target. Description: Acetylcholinesterase (AChE) small molecule antagonists: enzyme-based qHTS assay with human liver microsomes (AID 1347399; calls by dose curve; also: nearly all actives have a fitted effect of over 60% in size). As to conditions: Potency: qHTS inhibition. The essentials:
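Recombinant human AChE (50 mU/mL in the enzyme mix) and human liver microsomes (0.25 mg/mL final) were preincubated with compound and NADPH (0.25 mg/mL final) for 30 min at 37 C. Acetylthiocholine/DTNB was then added; thiocholine was read colorimetrically after 10 min at room temperature.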

Experiment [9] deals with Cytochrome P450 2D6 (Homo sapiens) (UniProt P10635). Description: Cytochrome P450 Family 2 Subfamily D Member 6 (CYP2D6) small molecule antagonists: luciferase reporter qHTS assay (AID 1671196). Also: nearly all actives have a fitted effect of over 50% in size. Also: potency is read from the fitted curve at half-maximal effect. A digest of the protocol: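 P450-Glo format: CYP2D6 converts a proluciferin substrate to luciferin in an NADPH-driven reaction lasting 1 h at room temperature. Light output, proportional to CYP2D6 activity, reflects interference by test chemicals.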
In general terms: Reporter assays use an easily measured gene product as a stand-in for the process of interest.

Experiment [10] concerns the target Cytochrome P450 2C19 (Homo sapiens) (UniProt P33261). Kind of experiment: Cytochrome P450 Family 2 Subfamily C Member 19 (CYP2C19) small molecule antagonists: luciferase reporter qHTS assay (AID 1671197). Also: nearly all actives have a fitted effect of over 65% in size. Also: potency is read from the fitted curve at half-maximal effect. The essentials: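 Compounds were tested on CYP2C19 activity via proluciferin conversion to luciferin. The 37C, 1 h reaction followed NADPH addition; detection reagent stopped it.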

Experiment [11] addresses Cytochrome P450 2C9 (Homo sapiens) (UniProt P11712). Description: Cytochrome P450 Family 2 Subfamily C Member 9 (CYP2C9) small molecule antagonists: luciferase reporter qHTS assay (AID 1671198). Also: nearly all actives have a fitted effect of over 50% in size. Also: potency is read from the fitted curve at half-maximal effect. A digest of the protocol:
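P450-Glo proluciferin substrate with CYP2C9 enzyme; 10 min RT preincubation, then NADPH regeneration 1 h at 37C; luciferin detection reagent 20 min RT, luminescence in relative luminescence units.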

Experiment [12] deals with Cytochrome P450 1A2 (Homo sapiens) (UniProt P05177). Description: Cytochrome P450 Family 1 Subfamily A Member 2 (CYP1A2) small molecule antagonists: luciferase reporter qHTS assay (AID 1671199). Also: nearly all actives have a fitted effect of over 50% in size. Also: potency is read from the fitted curve at half-maximal effect. The essentials: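 Inhibition of CYP1A2 conversion of proluciferin to luciferin, detected by luminescence. Reaction run 1 h at room temperature with NADPH regeneration after brief compound preincubation.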

For experiment [13], the target named is Voltage-gated inwardly rectifying potassium channel KCNH2 (Homo sapiens) (UniProt Q12809). Kind of experiment: Human Ether-a-go-go-Related Gene (hERG) channel small molecule antagonists: fluorescence cell-based qHTS assay (AID 1671200). A digest of the protocol: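 Read-out: thallium influx as a surrogate for potassium, tracked as fluorescence (480 nm ex/540 nm em) every second for 2 min after Stimulus Buffer addition in dye-loaded hERG-U2OS cells.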

The target in experiment [14] is Cytochrome P450 3A4 (Homo sapiens) (UniProt P08684). Kind of experiment: Cytochrome P450 Family 3 Subfamily A Member 4 (CYP3A4) small molecule antagonists: luciferase reporter qHTS assay (AID 1671201). Also: nearly all actives have a fitted effect of over 50% in size. Also: potency is read from the fitted curve at half-maximal effect. The essentials:
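Luminescent readout (RLU) proportional to CYP3A4 activity, from luciferin generated off a proluciferin substrate. Enzyme–substrate mix plus compound 10 min at room temp, NADPH regeneration 1 h, detection reagent 20 min.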

The target in experiment [15] is Acetylcholinesterase (Homo sapiens) (UniProt P22303). Kind of experiment: Acetylcholinesterase (AChE) small molecule antagonists: colormetric cell-based qHTS assay (AID 1347395; calls by dose curve; also: nearly all actives have a fitted effect of over 30% in size). A digest of the protocol: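 SH-SY5Y cells; cpd 30 min 37 C; + DTNB/acetylthiocholine, 90 min 37 C; colorimetric thiocholine read; qHTS.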

The values below come from PubChem BioAssay (Tox21).

Records with an inconclusive call do not appear. Active and inactive are the calls of the source. Unless noted, calls follow the shape of the dose curve; as a rule, active = well fitted curve in the direction sought with a large enough effect in the repeat runs; inconclusive = weak or mixed curves; inactive = no such curve, though single readings can be large; an effect the other way counts as inactive or inconclusive.

Chain of Cytochrome P450 2C9 (Homo sapiens) (P11712 whole entry, looked up): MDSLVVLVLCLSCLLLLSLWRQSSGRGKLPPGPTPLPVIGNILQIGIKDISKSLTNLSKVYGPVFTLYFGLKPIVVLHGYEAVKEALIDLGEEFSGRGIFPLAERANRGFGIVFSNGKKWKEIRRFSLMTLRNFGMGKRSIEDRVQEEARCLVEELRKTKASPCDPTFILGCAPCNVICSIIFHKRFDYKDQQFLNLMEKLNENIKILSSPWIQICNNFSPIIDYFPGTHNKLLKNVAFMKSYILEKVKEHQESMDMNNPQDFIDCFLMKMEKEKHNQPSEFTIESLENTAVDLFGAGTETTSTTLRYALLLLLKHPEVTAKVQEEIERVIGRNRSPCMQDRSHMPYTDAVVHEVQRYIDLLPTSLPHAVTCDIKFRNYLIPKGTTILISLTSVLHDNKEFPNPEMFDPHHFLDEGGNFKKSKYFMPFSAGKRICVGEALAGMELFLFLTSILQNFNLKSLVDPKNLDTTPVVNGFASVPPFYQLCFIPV
Chain of Cytochrome P450 3A4 (Homo sapiens) (P08684 whole entry, looked up): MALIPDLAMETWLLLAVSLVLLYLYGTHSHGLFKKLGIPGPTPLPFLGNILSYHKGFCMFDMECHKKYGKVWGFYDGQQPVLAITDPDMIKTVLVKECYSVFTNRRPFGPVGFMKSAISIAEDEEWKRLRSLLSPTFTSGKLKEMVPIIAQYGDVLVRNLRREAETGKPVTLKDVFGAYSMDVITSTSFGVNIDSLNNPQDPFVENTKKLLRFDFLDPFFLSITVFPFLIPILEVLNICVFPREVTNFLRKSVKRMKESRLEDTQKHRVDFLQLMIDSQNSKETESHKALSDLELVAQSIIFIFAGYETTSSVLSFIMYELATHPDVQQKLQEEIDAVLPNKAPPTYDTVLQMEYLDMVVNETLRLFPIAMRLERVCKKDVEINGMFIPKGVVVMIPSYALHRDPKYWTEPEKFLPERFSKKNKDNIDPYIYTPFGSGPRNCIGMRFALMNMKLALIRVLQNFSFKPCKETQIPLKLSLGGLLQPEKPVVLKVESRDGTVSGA
Chain of Acetylcholinesterase (Homo sapiens) (P22303 whole entry, looked up): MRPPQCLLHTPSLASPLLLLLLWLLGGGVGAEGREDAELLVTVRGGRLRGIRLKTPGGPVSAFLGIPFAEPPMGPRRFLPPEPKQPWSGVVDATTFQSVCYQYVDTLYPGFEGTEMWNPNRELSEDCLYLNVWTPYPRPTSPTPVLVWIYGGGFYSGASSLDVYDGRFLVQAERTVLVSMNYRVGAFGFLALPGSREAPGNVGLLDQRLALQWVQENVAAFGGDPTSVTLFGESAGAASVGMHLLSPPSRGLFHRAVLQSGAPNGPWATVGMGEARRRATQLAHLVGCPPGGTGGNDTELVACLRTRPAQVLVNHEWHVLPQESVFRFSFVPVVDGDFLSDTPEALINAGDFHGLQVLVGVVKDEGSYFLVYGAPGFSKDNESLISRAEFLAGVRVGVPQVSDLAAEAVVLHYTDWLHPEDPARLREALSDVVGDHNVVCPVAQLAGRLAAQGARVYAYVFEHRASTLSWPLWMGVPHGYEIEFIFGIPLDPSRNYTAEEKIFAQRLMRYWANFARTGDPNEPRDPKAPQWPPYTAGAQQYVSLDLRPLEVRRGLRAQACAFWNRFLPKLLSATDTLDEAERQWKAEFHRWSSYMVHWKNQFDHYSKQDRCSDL
Chain of Voltage-gated inwardly rectifying potassium channel KCNH2 (Homo sapiens) (Q12809 whole entry, looked up): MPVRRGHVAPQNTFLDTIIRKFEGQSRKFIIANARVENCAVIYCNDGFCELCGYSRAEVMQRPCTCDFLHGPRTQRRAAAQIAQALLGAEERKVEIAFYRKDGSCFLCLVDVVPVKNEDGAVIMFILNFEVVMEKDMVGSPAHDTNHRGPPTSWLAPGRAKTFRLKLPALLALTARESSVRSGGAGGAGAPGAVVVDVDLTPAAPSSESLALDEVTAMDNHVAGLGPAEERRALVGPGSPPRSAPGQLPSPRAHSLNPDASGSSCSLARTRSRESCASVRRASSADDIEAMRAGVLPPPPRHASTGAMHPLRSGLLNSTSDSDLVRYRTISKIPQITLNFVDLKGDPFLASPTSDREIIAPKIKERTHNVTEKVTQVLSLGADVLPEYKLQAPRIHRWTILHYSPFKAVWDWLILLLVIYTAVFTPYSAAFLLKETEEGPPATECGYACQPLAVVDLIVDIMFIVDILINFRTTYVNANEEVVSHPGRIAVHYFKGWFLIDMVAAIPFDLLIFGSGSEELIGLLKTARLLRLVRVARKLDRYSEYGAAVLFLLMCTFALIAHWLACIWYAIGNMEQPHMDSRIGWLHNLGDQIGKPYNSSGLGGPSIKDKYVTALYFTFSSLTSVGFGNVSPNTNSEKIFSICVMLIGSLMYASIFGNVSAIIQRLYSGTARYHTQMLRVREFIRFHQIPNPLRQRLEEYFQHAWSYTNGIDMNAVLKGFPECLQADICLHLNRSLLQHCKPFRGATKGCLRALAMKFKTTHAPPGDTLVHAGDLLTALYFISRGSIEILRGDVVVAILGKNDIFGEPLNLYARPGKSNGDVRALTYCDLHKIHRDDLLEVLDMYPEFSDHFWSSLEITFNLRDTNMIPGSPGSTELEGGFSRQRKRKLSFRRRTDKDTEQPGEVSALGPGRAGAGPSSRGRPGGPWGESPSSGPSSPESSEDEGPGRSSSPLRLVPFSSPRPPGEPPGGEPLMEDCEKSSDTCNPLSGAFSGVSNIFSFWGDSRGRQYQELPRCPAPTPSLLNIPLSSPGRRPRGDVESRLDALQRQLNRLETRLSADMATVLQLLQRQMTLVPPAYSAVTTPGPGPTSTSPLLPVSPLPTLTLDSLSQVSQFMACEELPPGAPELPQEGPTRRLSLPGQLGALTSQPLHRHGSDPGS
Chain of Cytochrome P450 2D6 (Homo sapiens) (P10635 whole entry, looked up): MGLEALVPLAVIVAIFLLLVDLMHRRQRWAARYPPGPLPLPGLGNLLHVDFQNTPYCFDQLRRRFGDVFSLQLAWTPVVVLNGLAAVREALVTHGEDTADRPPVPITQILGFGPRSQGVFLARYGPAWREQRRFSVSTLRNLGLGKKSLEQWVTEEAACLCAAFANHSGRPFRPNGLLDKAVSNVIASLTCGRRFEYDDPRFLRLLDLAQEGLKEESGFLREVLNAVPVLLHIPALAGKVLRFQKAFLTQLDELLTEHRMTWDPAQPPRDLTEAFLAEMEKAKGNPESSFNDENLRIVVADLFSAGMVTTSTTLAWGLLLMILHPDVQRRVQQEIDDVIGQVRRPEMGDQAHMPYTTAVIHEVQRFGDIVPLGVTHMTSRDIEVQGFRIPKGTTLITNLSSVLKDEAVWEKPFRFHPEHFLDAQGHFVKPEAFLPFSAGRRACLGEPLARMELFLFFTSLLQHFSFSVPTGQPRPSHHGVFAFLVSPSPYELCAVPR
Chain of Cytochrome P450 2C19 (Homo sapiens) (P33261 whole entry, looked up): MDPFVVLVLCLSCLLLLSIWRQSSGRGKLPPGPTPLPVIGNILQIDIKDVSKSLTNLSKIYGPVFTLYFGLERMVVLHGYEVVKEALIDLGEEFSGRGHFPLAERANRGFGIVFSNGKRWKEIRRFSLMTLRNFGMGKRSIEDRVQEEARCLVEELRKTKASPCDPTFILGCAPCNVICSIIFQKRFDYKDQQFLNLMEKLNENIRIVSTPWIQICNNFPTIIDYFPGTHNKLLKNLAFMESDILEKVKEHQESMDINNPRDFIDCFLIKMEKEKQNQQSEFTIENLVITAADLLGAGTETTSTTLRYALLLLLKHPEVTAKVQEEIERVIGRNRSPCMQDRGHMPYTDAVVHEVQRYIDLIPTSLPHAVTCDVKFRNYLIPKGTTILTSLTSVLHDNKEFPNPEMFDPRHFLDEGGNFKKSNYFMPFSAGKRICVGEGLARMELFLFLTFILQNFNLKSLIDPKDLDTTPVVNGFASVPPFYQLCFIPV
Chain of Cytochrome P450 1A2 (Homo sapiens) (P05177 whole entry, looked up): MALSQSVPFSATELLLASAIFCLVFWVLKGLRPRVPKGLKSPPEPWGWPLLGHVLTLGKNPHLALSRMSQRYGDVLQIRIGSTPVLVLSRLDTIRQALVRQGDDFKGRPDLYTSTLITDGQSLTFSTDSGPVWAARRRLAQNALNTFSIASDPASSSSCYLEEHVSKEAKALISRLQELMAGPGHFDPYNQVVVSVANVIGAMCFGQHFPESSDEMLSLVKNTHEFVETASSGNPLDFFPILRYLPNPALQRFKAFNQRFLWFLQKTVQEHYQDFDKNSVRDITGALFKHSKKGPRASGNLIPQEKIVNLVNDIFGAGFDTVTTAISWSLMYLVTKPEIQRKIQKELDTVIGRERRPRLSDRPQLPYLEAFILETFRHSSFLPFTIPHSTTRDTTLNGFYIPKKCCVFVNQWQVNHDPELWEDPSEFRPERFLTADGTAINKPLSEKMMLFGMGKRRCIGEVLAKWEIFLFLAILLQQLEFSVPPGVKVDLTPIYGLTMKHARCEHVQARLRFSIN
Chain of Nuclear receptor subfamily 1 group I member 2 (Homo sapiens) (O75469 whole entry, looked up): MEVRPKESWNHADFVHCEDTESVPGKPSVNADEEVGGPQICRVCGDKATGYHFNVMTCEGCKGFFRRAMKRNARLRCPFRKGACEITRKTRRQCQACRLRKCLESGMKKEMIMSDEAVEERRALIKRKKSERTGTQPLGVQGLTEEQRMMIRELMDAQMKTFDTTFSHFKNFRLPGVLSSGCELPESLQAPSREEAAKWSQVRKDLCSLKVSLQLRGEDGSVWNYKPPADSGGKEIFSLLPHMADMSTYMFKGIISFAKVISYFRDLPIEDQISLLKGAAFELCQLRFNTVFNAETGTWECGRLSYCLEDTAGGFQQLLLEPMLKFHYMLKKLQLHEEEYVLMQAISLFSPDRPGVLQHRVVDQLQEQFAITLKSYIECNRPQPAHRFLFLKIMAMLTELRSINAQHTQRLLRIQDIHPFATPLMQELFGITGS

As to `COc1cc(CC(C)N)cc2c1OCO2` (centres undefined), the Potency entry in experiment [1], in [2], in experiment [3], in experiment [4], in experiment [5] and in experiment [6] was “inactive” throughout. In addition, the Potency entry in [7], in experiment [8], in [10], in experiment [11], in [13] and in [14] was “inactive” each time. Besides, the Potency in experiment [9] was 2.09 µM (active); in experiment [12], 74.1 µM (active).

Turning to `O=NN1CCCCCC1`, the Potency result in experiment [1], in [2], in experiment [3], in experiment [4], in [5] and in experiment [6] was “inactive” each time. Moreover, the Potency entry in experiment [7], in [8], in experiment [9], in experiment [10], in experiment [11] and in [13] was “inactive” each time. The Potency result in experiment [14] is “inactive”.

`CCCCc1c(C)nc(NCC)nc1OS(=O)(=O)N(C)C`: the Potency entry in experiment [1], in [3], in experiment [15] and in [8] was “inactive” throughout. Moreover, the Potency was 61.1 µM (active) in experiment [2]; 61.1 µM (active) in [4]; 9.69 µM (active) in [5]; 79.6 µM (active) in experiment [10]; 31.7 µM (active) in experiment [11]; 12.6 µM (active) in experiment [12]. For the same molecule, in [14], the Potency is 12.6 µM (active).

Take `IC(I)=C(I)I`: the Potency entry in experiment [1], in experiment [6], in [7], in experiment [8], in [9] and in [13] was “inactive” throughout. Besides, the Potency entry in experiment [14] was “inactive”. Besides, the Potency in experiment [2] is 4.86 µM (active); in experiment [3], 4.86 µM (active); in experiment [4], 68.6 µM (active); in experiment [5] it was 4.86 µM (active); in experiment [10], 7.1 µM (active); in experiment [11], 3.56 µM (active). For the same molecule, the Potency in experiment [12] was 10 µM (active).

`Cc1ccc2ccccc2c1`: the Potency result in [1], in [2], in experiment [3], in experiment [4], in [5] and in [15] was “inactive” throughout. Besides, the Potency entry in experiment [7], in [8], in experiment [9], in experiment [10], in [11] and in experiment [13] was “inactive” in each case. Besides, the Potency result in [14] was “inactive”.

For the molecule `O=C(O)C(F)(F)C(F)(F)C(F)(F)C(F)(F)C(F)(F)C(F)(F)C(F)(F)C(F)(F)C(F)(F)C(F)(F)F`, the Potency result in experiment [1], in experiment [2], in [3], in [4], in experiment [5] and in experiment [15] was “inactive” in each case. Further, the Potency entry in [7], in [8], in experiment [9], in experiment [10], in experiment [12] and in experiment [13] was “inactive” in each case. For the same molecule, in experiment [14], the Potency result is “inactive”. Further, in experiment [11], the Potency is 5.34 µM (active).

On to `O=Cc1ccc(Cl)cc1Cl`, for which the Potency entry in [1], in experiment [2], in [3], in experiment [4], in experiment [5] and in experiment [15] was “inactive” each time. The Potency entry in experiment [7], in [8], in experiment [9], in [10], in experiment [11] and in experiment [12] was “inactive” each time. Besides, the Potency result in experiment [13] and in experiment [14] was “inactive” in each case.

For `Nc1nc(=S)[nH][nH]1`, the Potency result in [1], in experiment [2], in experiment [3], in [4], in experiment [5] and in [15] was “inactive” in each case. In addition, the Potency entry in experiment [8], in experiment [13] and in experiment [14] was “inactive” each time. In addition, the results for the Potency in experiment [9], in [10] and in experiment [11] were 44.8 µM (active), 25.2 µM (active) and 31.7 µM (active), respectively.

Regarding `COC(C)(C)CCC[C@H](C)C/C=C/C(C)=C/C(=O)OC(C)C`, the Potency result in experiment [1], in [2], in [3], in [4], in experiment [15] and in [6] was “inactive” each time. In addition, the Potency entry in [7], in experiment [8] and in [13] was “inactive” in each case. Besides, the Potency was 24.3 µM (active) in [5]; 17.8 µM (active) in experiment [10]; 22.4 µM (active) in [11]; 35.6 µM (active) in experiment [12]; 20 µM (active) in experiment [14].
